Assay results published in PubChem BioAssay (NCATS).
Inconclusive results are not listed. A call without a number means that no potency is given here. Active and inactive are the calls of the source. The call rests on the fitted dose curve; in most records, active means well fitted curve in the direction sought with a large enough effect; inconclusive means small, poorly fitted or top-dose-only effect, or another doubt; inactive means no such curve, though single readings can be large; an effect the other way counts as inactive or inconclusive.

Legend:
[1] = qHTS of pediatric cancer cell lines to identify multiple opportunities for drug repurposing: Confirmatory screen for MG 63 (6-TG R) cells (AID 1347119); further: nearly all actives have a fitted effect of over 55% in size
Method in brief: (§1)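 Cells (500-1,000/well) rested 5 h, then received compounds for 48 h; metabolically active cells were measured by CellTiter-Glo luminescence. Final concentrations spanned up to 46 µM (MIPE, 11-point) or 0.59 nM-46 µM (NPC, 8-point) in primary screens, 11-point in follow-ups.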

[2] = qHTS of pediatric cancer cell lines to identify multiple opportunities for drug repurposing: Confirmatory screen for control Hh wild type fibroblast cells (AID 1347121); further: nearly all actives have a fitted effect of over 70% in size
Method in brief: as §1

[3] = qHTS of pediatric cancer cell lines to identify multiple opportunities for drug repurposing: Confirmatory screen for U-2 OS cells (AID 1347122); further: nearly all actives have a fitted effect of over 65% in size
Method in brief: as §1

[4] = qHTS of pediatric cancer cell lines to identify multiple opportunities for drug repurposing: Confirmatory screen for Rh41 cells (AID 1347123);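 further: 48 h compound exposure; nearly all actives have a fitted effect of over 60% in size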
Method in brief: as §1

[5] = qHTS of pediatric cancer cell lines to identify multiple opportunities for drug repurposing: Confirmatory screen for RD cells (AID 1347124);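 further: cells exposed to compound for 48 h before viability readout; nearly all actives have a fitted effect of over 65% in size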
Method in brief: as §1

[6] = qHTS of pediatric cancer cell lines to identify multiple opportunities for drug repurposing: Confirmatory screen for Rh30 cells (AID 1347126); further: nearly all actives have a fitted effect of over 55% in size
Method in brief: as §1

[7] = qHTS of pediatric cancer cell lines to identify multiple opportunities for drug repurposing: Confirmatory screen for Saos-2 cells (AID 1347127); further: nearly all actives have a fitted effect of over 60% in size
Method in brief: as §1

[8] = qHTS of pediatric cancer cell lines to identify multiple opportunities for drug repurposing: Confirmatory screen for OHS-50 cells (AID 1347128);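 further: compound exposure lasted 48 h at 37 degrees C; nearly all actives have a fitted effect of over 55% in size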
Method in brief: as §1

[9] = qHTS of pediatric cancer cell lines to identify multiple opportunities for drug repurposing: Confirmatory screen for SK-N-SH cells (AID 1347129);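 further: cells exposed to compound for 48 h before viability read; nearly all actives have a fitted effect of over 60% in size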
Method in brief: as §1

[10] = qHTS of pediatric cancer cell lines to identify multiple opportunities for drug repurposing: Confirmatory screen for Rh18 cells (AID 1347125); further: nearly all actives have a fitted effect of over 55% in size
Method in brief: as §1
Potency means the concentration at half of the fitted maximal effect.

With C[C@@H]1C[C@H]2[C@@H]3CCC4=CC(=O)C=C[C@]4(C)[C@@]3(F)[C@@H](O)C[C@]2(C)[C@@]1(O)C(=O)CO the Potency [1] was “inactive”, the Potency [2] was “inactive” and the Potency [3] was “inactive”. For the same compound, the Potency [4] was “inactive”, the Potency [5] was “inactive” and the Potency [6] was “inactive”. For the same compound, the Potency [7] was “inactive”, the Potency [8] was “inactive” and the Potency [9] was “inactive”.

For CC1CNc2c(cccc2S(=O)(=O)N[C@@H](CCCN=C(N)N)C(=O)N2CC[C@@H](C)C[C@@H]2C(=O)O)C1 (some centres not stated), the Potency [1] was “inactive”, the Potency [2] was “inactive” and the Potency [3] was “inactive”. For the same compound, the Potency [4] was “inactive”, the Potency [10] was “inactive” and the Potency [6] was 20800 nM (active). The Potency [8] was “inactive” and the Potency [9] was “inactive”.

For CC1(C)OC2CC3C4CC(F)C5=CC(=O)C=CC5(C)C4C(O)CC3(C)[C@]2(C(=O)CO)O1 (some centres not stated), the Potency [1] was “inactive”, the Potency [2] was “inactive” and the Potency [3] was “inactive”. The Potency [5] was “inactive”, the Potency [10] was “inactive” and the Potency [6] was “inactive”. The Potency [7] was “inactive”, the Potency [8] was “inactive” and the Potency [9] was “inactive”.

In the case of COC(=O)[C@H](c1ccccc1Cl)N1CCc2sccc2C1, the Potency [1] is reported as “inactive”, the Potency [2] is reported as “inactive” and the Potency [3] is reported as “inactive”. For the same compound, the Potency [4] was “inactive”, the Potency [5] was “inactive” and the Potency [10] was “inactive”. For the same compound, the Potency [6] was “inactive”, the Potency [7] was “inactive” and the Potency [8] was “inactive”. The Potency [9] was “inactive”.

For COc1ccc(-c2ccc3ncc4c(c3c2)n(-c2ccc(N3CCNCC3)c(C(F)(F)F)c2)c(=O)n4C)cn1, the Potency [1] was 32.9 nM (active), the Potency [2] was 10400 nM (active) and the Potency [3] was 465 nM (active). For the same compound, the Potency [4] was 58.5 nM (active), the Potency [5] was 185 nM (active) and the Potency [10] was 414 nM (active). For the same compound, the Potency [6] was 293 nM (active), the Potency [8] was 369 nM (active) and the Potency [9] was 132 nM (active).

In the case of C[C@H](c1ccc(F)cc1CCCC(=O)O)N(c1cc(F)ccc1F)S(=O)(=O)c1ccc(Cl)cc1, the Potency [1] is reported as “inactive”, the Potency [2] is reported as “inactive” and the Potency [3] is reported as “inactive”. For the same compound, the Potency [4] was “inactive”, the Potency [6] was “inactive” and the Potency [7] was “inactive”. The Potency [9] was “inactive”.

With CN1CCN(c2ncc(-c3cc(Cl)cc(Cl)c3Cl)c(N)n2)CC1 the Potency [1] was “inactive”, the Potency [2] was “inactive” and the Potency [3] was “inactive”. The Potency [4] was “inactive”, the Potency [5] was “inactive” and the Potency [7] was “inactive”. The Potency [8] was “inactive” and the Potency [9] was 20900 nM (active).

For Cc1c(C(=O)Nc2ccc(N3C[C@@H](C)O[C@@H](C)C3)nc2)cccc1-c1ccc(OC(F)(F)F)cc1, the Potency [1] was 10400 nM (active), the Potency [2] was “inactive” and the Potency [3] was 18500 nM (active). The Potency [4] was 16500 nM (active), the Potency [5] was “inactive” and the Potency [10] was “inactive”. The Potency [9] was “inactive”.

For C[C@@]1(C(=O)Nc2ccc(F)nc2)CCCN1c1nc(Nc2cc(C3CC3)[nH]n2)c2cccn2n1, the Potency [1] was 104 nM (active), the Potency [2] was 14700 nM (active) and the Potency [3] was 1650 nM (active). For the same compound, the Potency [4] was 208 nM (active), the Potency [10] was 7370 nM (active) and the Potency [7] was 1850 nM (active). The Potency [8] was 5220 nM (active) and the Potency [9] was 1660 nM (active).

With CC(C)CN(C[C@H](O)[C@H](Cc1ccccc1)NC(=O)O[C@H]1CCOC1)S(=O)(=O)c1ccc(N)cc1 the Potency [1] was 8270 nM (active), the Potency [2] was “inactive” and the Potency [3] was “inactive”. The Potency [4] was “inactive”, the Potency [5] was “inactive” and the Potency [10] was “inactive”. The Potency [6] was “inactive”, the Potency [7] was “inactive” and the Potency [8] was “inactive”. For the same compound, the Potency [9] was “inactive”.

For CO[C@H]1/C=C\O[C@@]2(C)Oc3c(C)c(O)c4c(O)c(c(C=NN5CCN(C6CCCC6)CC5)c(O)c4c3C2=O)NC(=O)C(C)=CC=C[C@H](C)[C@H](O)[C@@H](C)[C@@H](O)[C@@H](C)[C@H](OC(C)=O)[C@H]1C, the Potency [1] was “inactive”, the Potency [2] was “inactive” and the Potency [3] was “inactive”. The Potency [4] was 20800 nM (active), the Potency [5] was “inactive” and the Potency [10] was “inactive”. For the same compound, the Potency [7] was 20800 nM (active) and the Potency [9] was “inactive”.

For COc1ccc2c(c1)c(C1=C(c3c[nH]c4ccccc34)C(=O)NC1=O)cn2CCCN(C)C, the Potency [1] was “inactive”, the Potency [2] was “inactive” and the Potency [4] was 20800 nM (active). For the same compound, the Potency [10] was “inactive”, the Potency [6] was 2330 nM (active) and the Potency [7] was “inactive”. For the same compound, the Potency [8] was 23300 nM (active) and the Potency [9] was 16600 nM (active).

In the case of Cc1ccc(C(=O)N(CCCN)[C@@H](c2oc3cc(Cl)ccc3c(=O)c2Cc2ccccc2)C(C)C)cc1, the Potency [1] is reported as 23.3 nM (active), the Potency [3] is reported as 36.9 nM (active) and the Potency [4] is reported as 9.3 nM (active). The Potency [5] was 16.5 nM (active), the Potency [10] was 26100 nM (active) and the Potency [6] was 23300 nM (active). For the same compound, the Potency [7] was 9.3 nM (active) and the Potency [8] was 9.3 nM (active).

For O=C1Nc2ccc(I)cc2C1=Cc1cc(Br)c(O)c(Br)c1, the Potency [1] was “inactive”, the Potency [4] was “inactive” and the Potency [5] was “inactive”. The Potency [10] was “inactive”, the Potency [6] was 1170 nM (active) and the Potency [7] was “inactive”. The Potency [9] was “inactive”.

In the case of O=C(CC12CC3CC(CC(C3)C1)C2)Nc1cccc2nc(NCCNCCO)ccc12, the Potency [1] is reported as “inactive”, the Potency [2] is reported as “inactive” and the Potency [4] is reported as 13100 nM (active). The Potency [10] was “inactive” and the Potency [9] was “inactive”.

In the case of CN1N=C(N)c2cn([C@@H]3O[C@H](COP(=O)(O)O)[C@@H](O)[C@@H]3O)c3ncnc1c23, the Potency [1] is reported as 827 nM (active), the Potency [4] is reported as 1170 nM (active) and the Potency [10] is reported as 329 nM (active). For the same compound, the Potency [7] was 1850 nM (active), the Potency [8] was 1170 nM (active) and the Potency [9] was 1050 nM (active).
